“And” between values parts separate entries of the source, which are not always exact repeats. Equal entries are not always repeated. Records with an inconclusive call do not appear. Entries that show only a call come without a potency. Some compounds were tested as several samples or in several runs, with calls that do not always agree. The source made the active and inactive calls. Unless noted, the call rests on the fitted dose curve; in most records, active means well fitted curve in the direction sought with a large enough effect in the repeat runs; inconclusive means weak or mixed curves; inactive means no such curve, though single readings can be large; an effect the other way counts as inactive or inconclusive.
How the values were obtained:
[1] = qHTS assay for small molecule agonists of the p53 signaling pathway (AID 651631; calls by dose curve; further: nearly all actives have a fitted effect of over 15% in size)
In short: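 Read-out is beta-lactamase FRET fluorescence measured 2 h after substrate addition at room temperature, in HCT-116 cells with a p53 response element-driven reporter exposed to compounds for 16 h at 37 °C.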

[2] = qHTS assay for small molecules that induce genotoxicity in human embryonic kidney cells expressing luciferase-tagged ATAD5 (AID 651632); further: nearly all actives have a fitted effect of over 15% in size
In short: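 Test compounds were delivered by pin tool onto HEK293T reporter cells (2,000/well) expressing ATAD5 fused to luciferase. After 16 hr at 37C, 5% CO2, Amplite was added for 30 min at room temperature and luminescence was measured.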

[3] = qHTS assay for small molecule agonists of the p53 signaling pathway - cell viability (AID 651633; calls by dose curve; further: nearly all actives have a fitted effect of over 30% in size; further: potency means the concentration at half of the fitted maximal effect)
In short: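 Viability counter-read: CellTiter-Glo luminescence (30 min, room temperature) in the same p53RE-bla plates. These plates had been exposed to compounds for 16 h at 37 C.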

[4] = qHTS assay for small molecules that induce genotoxicity in human embryonic kidney cells expressing luciferase-tagged ATAD5 - cell viability (AID 651634; calls by dose curve; further: nearly all actives have a fitted effect of over 25% in size)
In short: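 Quantitative high-throughput format. HEK293T cells expressing ATAD5 fused to luciferase were plated at 2,000 cells/well and treated 15.5 hr with compound versus DMSO. Viability was determined by fluorescent live-cell protease substrate, 30 min at 37C.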

[5] = qHTS assay for small molecule disruptors of the mitochondrial membrane potential - cell viability (AID 720634; calls by dose curve; further: nearly all actives have a fitted effect of over 20% in size; further: potency means the concentration at half of the fitted maximal effect)
In short: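 Same-well counter-screen: following the MMP dye addition, CellTiter-Glo was added to 1 hr compound-treated HepG2 cells and luminescence read after 30 min at room temperature.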

[6] = qHTS assay for small molecule disruptors of the mitochondrial membrane potential (AID 720635); further: potency means the concentration at half of the fitted maximal effect
In short: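 Mitochondrial membrane potential tracked with Mito-MPS dye, red aggregates (ex 540/em 590 nm) against green monomers (ex 490/em 535 nm). Compound treatment 1 hr at 37C, dye 30 min in HepG2.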

[7] = qHTS assay to test for compound auto fluorescence at 590 nm (red) in HepG2 cells (AID 720674)
In short: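 Red autofluorescence (Ex/Em 540/590 nm, Rose Bengal sodium equivalents) was measured in HepG2 cells, 2,000 per well in MEM plus 10% FBS, plated overnight at 37 C. Readings were taken 1 hr after adding 23 nL compound or DMSO, at 37 C and 5% CO2.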

[8] = qHTS assay to test for compound auto fluorescence at 535 nm (green) in HepG2 cells (AID 720675)
[9] = qHTS assay to test for compound auto fluorescence at 460 nm (blue) in HEK293 cells (AID 720678)
In short: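 Measured: blue fluorescence (Ex 405/Em 460 nm) of compound-treated HEK293 cells, incubated overnight at 37C with 5% CO2 and scaled to triamterene equivalents.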

[10] = qHTS assay to test for compound auto fluorescence at 590 nm (red) in HEK293 cells (AID 720679)
In short: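 Using HEK293 cells at 2,000 per well, the screen added 23 nL of each compound after cell attachment and incubated overnight (37C, 5% CO2). The plate reader then captured red-label fluorescence, Ex/Em 540/590nm.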

[11] = qHTS assay to test for compound auto fluorescence at 535 nm (green) in HEK293 cells (AID 720680)
[12] = qHTS assay to test for compound auto fluorescence at 460 nm (blue) in HEK293 cell free culture (AID 720681)
In short: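 Blue fluorescence (Ex 405/Em 460 nm, triamterene-equivalent) was read immediately after pin transfer of compound or DMSO into medium (DMEM, 10% FBS) without cells.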

[13] = qHTS assay to test for compound auto fluorescence at 535 nm (green) in HEK293 cell free culture (AID 720682)
In short: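 Fluorescein serves as the green reference fluorophore; each compound's intrinsic emission at 535 nm (excitation 485 nm) is reported as an equivalent amount of that dye, measured in serum-containing DMEM without cells.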

[14] = qHTS assay to test for compound auto fluorescence at 590 nm (red) in HEK293 cell free culture (AID 720683)
In short: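 Red-channel autofluorescence of compounds in culture medium (DMEM, 10% FBS), no cells, measured at 540/590 nm. Rose Bengal sodium is the reference fluorophore for equivalence.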

[15] = qHTS assay to test for compound auto fluorescence at 590 nm (red) in HepG2 cell free culture (AID 720684)
In short: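 No cells present: MEM + 10% FBS only. Compound pinned in, red label read (540/590 nm). Activity = fluorescence equivalent to Rose Bengal sodium.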

[16] = qHTS assay to test for compound auto fluorescence at 460 nm (blue) in HepG2 cell free culture (AID 720685)
In short: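 Cell-free plates of MEM plus 10% FBS received 23 nL compound or DMSO vehicle; blue-channel (405/460 nm) intensity scored against triamterene as reference fluorophore.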

[17] = qHTS assay to test for compound auto fluorescence at 535 nm (green) in HepG2 cell free culture (AID 720686)
[18] = qHTS assay to test for compound auto fluorescence at 460 nm (blue) in HepG2 cells (AID 720687)
In short: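 Blue-channel autofluorescence (Ex/Em 405/460 nm, triamterene-equivalent) was measured after 1 hr compound exposure at 37 C, 5% CO2. Cells were HepG2, plated overnight at 37 C in MEM plus 10% FBS.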

[19] = molecular target: Glucocorticoid receptor (Homo sapiens) (UniProt P04150); assay: qHTS assay to identify small molecule agonists of the glucocorticoid receptor (GR) signaling pathway (AID 720691; active means well fitted activation curve with a large enough effect in the signal ratio in the repeat runs, not every such curve was filed as active; the % refers to the signal ratio)
Chain of Glucocorticoid receptor (Homo sapiens) (P04150 whole entry, looked up): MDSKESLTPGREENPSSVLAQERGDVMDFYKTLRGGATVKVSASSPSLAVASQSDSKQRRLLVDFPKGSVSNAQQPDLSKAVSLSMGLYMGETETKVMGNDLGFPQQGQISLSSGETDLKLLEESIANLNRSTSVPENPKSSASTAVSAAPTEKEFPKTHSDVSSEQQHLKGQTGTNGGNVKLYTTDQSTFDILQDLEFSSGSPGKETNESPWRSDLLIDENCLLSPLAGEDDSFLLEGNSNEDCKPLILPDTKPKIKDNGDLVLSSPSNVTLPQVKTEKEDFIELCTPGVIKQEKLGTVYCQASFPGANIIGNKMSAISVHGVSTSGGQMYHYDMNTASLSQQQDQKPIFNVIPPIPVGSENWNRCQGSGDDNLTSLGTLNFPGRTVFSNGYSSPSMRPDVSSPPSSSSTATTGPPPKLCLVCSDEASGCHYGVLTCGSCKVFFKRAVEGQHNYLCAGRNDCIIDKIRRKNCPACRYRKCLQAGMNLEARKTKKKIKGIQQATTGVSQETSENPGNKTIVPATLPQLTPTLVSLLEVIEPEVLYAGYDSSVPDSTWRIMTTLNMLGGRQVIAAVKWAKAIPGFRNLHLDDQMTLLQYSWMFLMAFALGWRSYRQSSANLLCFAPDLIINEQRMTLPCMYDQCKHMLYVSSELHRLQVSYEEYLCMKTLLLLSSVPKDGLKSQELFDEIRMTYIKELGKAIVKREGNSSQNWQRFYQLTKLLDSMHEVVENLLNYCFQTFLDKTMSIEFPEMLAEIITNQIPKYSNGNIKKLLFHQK
In short: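 A HeLa cervical cancer line expressing GR and a glucocorticoid response element-driven beta-lactamase gene is treated with compounds for 18 h; LiveBLAzer B/G FRET substrate is then applied and fluorescence read.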

[20] = molecular target: Glucocorticoid receptor (Homo sapiens) (UniProt P04150); assay: qHTS assay to identify small molecule antagonists of the glucocorticoid receptor (GR) signaling pathway (AID 720692; active means well fitted inhibition curve with a large enough effect in the signal ratio in the repeat runs, not every such curve was filed as active; the % refers to the signal ratio)
In short: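 GRE-bla HeLa line, dex-stimulated (5 nM final). Compound exposure 18 h, 37 C. Beta-lactamase FRET read after 2 h RT substrate.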

## Cc1ccc(N=C=O)cc1N=C=O
[1]
  Potency: inactive
[2]
  Potency: inactive
[3]
  Potency: inactive
[4]
  Potency: inactive
[5]
  Potency: inactive
[6]
  Potency: 19.8 µM (active)
[7]
  outcome: inactive
[8]
  outcome: inactive
[9]
  outcome: inactive
[10]
  outcome: inactive
[11]
  outcome: inactive
[12]
  outcome: inactive
[13]
  outcome: inactive
[14]
  outcome: inactive
[15]
  outcome: inactive
[16]
  outcome: inactive
[17]
  outcome: inactive
[18]
  outcome: inactive
[19]
  outcome: inactive
[20]
  Potency: inactive

## Nc1ncc([N+](=O)[O-])s1
[1]
  Potency: inactive
[2]
  Potency: inactive
[3]
  Potency: inactive
[4]
  Potency: inactive
[5]
  Potency: inactive
[7]
  outcome: inactive
[8]
  outcome: inactive
[9]
  outcome: inactive
[10]
  outcome: inactive
[11]
  outcome: inactive
[12]
  outcome: inactive
[13]
  outcome: inactive
[14]
  outcome: inactive
[15]
  outcome: inactive
[16]
  outcome: inactive
[17]
  outcome: inactive
[18]
  outcome: inactive
[19]
  outcome: inactive
[20]
  Potency: inactive

## O=C(O)C(Br)Br
[1]
  Potency: inactive
[2]
  Potency: inactive
[3]
  Potency: inactive
[4]
  Potency: inactive
[5]
  Potency: inactive
[6]
  Potency: inactive
[7]
  outcome: inactive
[8]
  outcome: inactive
[9]
  outcome: inactive
[10]
  outcome: inactive
[11]
  outcome: inactive
[12]
  outcome: inactive
[13]
  outcome: inactive
[14]
  outcome: inactive
[15]
  outcome: inactive
[16]
  outcome: inactive
[17]
  outcome: inactive
[18]
  outcome: inactive
[19]
  outcome: inactive
[20]
  Potency: inactive

## O=[N+]([O-])c1cc([As](=O)(O)O)ccc1O
[1]
  Potency: inactive
[2]
  Potency: inactive
[3]
  Potency: inactive
[4]
  Potency: inactive
[5]
  Potency: inactive
[6]
  Potency: inactive
[7]
  outcome: inactive
[8]
  outcome: inactive
[9]
  outcome: inactive
[10]
  outcome: inactive
[11]
  outcome: inactive
[12]
  outcome: inactive
[13]
  outcome: inactive
[14]
  outcome: inactive
[15]
  outcome: inactive
[16]
  outcome: inactive
[17]
  outcome: inactive
[18]
  outcome: inactive
[19]
  outcome: inactive
[20]
  Potency: inactive

## CCOP(=S)(OCC)Oc1cc(C)nc(C(C)C)n1
[1]
  Potency: inactive
[2]
  Potency: inactive
[3]
  Potency: inactive and 61.1 µM (active)
[4]
  Potency: inactive
[5]
  Potency: inactive and 48.6 µM (active)
[6]
  Potency: inactive and 30.6 µM (active)
[7]
  outcome: inactive
[8]
  outcome: inactive
[9]
  outcome: inactive
[10]
  outcome: inactive
[11]
  outcome: inactive
[12]
  outcome: inactive
[13]
  outcome: inactive
[14]
  outcome: inactive
[15]
  outcome: inactive
[16]
  outcome: inactive
[17]
  outcome: inactive
[18]
  outcome: inactive
[19]
  outcome: inactive
[20]
  Potency: inactive

## OC[C@@H](O)[C@H]1O[C@@H]2O[C@H](C(Cl)(Cl)Cl)O[C@@H]2[C@H]1O
[2]
  Potency: inactive
[4]
  Potency: inactive
[5]
  Potency: inactive
[6]
  Potency: inactive
[7]
  outcome: inactive
[8]
  outcome: inactive
[9]
  outcome: inactive
[10]
  outcome: inactive
[11]
  outcome: inactive
[12]
  outcome: inactive
[13]
  outcome: inactive
[14]
  outcome: inactive
[15]
  outcome: inactive
[16]
  outcome: inactive
[17]
  outcome: inactive
[18]
  outcome: inactive
[19]
  outcome: inactive
[20]
  Potency: inactive

## Sc1ccccc1
[2]
  Potency: inactive
[3]
  Potency: inactive
[4]
  Potency: inactive
[5]
  Potency: inactive
[6]
  Potency: inactive
[7]
  outcome: inactive
[8]
  outcome: inactive
[9]
  outcome: inactive
[10]
  outcome: inactive
[11]
  outcome: inactive
[12]
  outcome: inactive
[13]
  outcome: inactive
[14]
  outcome: inactive
[15]
  outcome: inactive
[16]
  outcome: inactive
[17]
  outcome: inactive
[18]
  outcome: inactive
[19]
  outcome: inactive
[20]
  Potency: inactive

## C/C=C/c1ccc2c(c1)OCO2
[1]
  Potency: inactive
[3]
  Potency: inactive
[4]
  Potency: inactive
[5]
  Potency: inactive
[6]
  Potency: 62.3 µM (active)
[7]
  outcome: inactive
[8]
  outcome: inactive
[9]
  outcome: inactive
[10]
  outcome: inactive
[11]
  outcome: inactive
[12]
  outcome: inactive
[13]
  outcome: inactive
[14]
  outcome: inactive
[15]
  outcome: inactive
[16]
  outcome: inactive
[17]
  outcome: inactive
[18]
  outcome: inactive

## CNc1cnn(-c2cccc(C(F)(F)F)c2)c(=O)c1Cl
[1]
  Potency: inactive
[3]
  Potency: inactive
[4]
  Potency: inactive
[5]
  Potency: inactive
[6]
  Potency: inactive
[7]
  outcome: inactive
[8]
  outcome: inactive
[9]
  outcome: inactive
[10]
  outcome: inactive
[11]
  outcome: inactive
[12]
  outcome: inactive
[13]
  outcome: inactive
[14]
  outcome: inactive
[15]
  outcome: inactive
[16]
  outcome: inactive
[17]
  outcome: inactive
[18]
  outcome: inactive
[19]
  outcome: inactive
[20]
  Potency: inactive
